Source: ChEMBL document CHEMBL3433997, “St. Jude Leishmania screening dataset” (2016)

How the values were obtained:
Type in all cases: functional
[1] = biological target: Solute carrier family 2, facilitated glucose transporter member 1 (Homo sapiens) (UniProt P11166); assay: ST_JUDE_LEISH: Cytotoxicity at 2uM final concentration against transgenic Leishmania Mexicana promastigotes LmGLUT1 that are glucose transport deficient and complemented with the human glucose transporter GLUT1. Activity is measured by DNA content using SYBR green in vitro
Sequence of Solute carrier family 2, facilitated glucose transporter member 1 (Homo sapiens) (P11166 whole entry): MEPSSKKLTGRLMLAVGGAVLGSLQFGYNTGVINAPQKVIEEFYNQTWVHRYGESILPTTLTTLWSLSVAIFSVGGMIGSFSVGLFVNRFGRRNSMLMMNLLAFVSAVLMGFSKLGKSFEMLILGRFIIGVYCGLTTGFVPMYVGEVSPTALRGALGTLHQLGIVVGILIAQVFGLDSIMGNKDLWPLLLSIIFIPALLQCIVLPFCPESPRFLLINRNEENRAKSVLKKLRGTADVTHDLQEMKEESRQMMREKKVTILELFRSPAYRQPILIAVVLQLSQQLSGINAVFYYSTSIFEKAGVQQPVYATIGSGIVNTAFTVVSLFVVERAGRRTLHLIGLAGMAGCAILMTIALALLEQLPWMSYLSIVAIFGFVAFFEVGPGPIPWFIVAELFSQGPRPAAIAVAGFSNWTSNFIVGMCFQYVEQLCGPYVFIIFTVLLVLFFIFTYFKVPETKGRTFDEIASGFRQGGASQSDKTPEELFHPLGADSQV

[2] = biological target: Hexose transporter 1 (Plasmodium falciparum) (UniProt O97467); assay: ST_JUDE_LEISH: Cytotoxicity at 2uM final concentration against transgenic Leishmania Mexicana promastigotes LmPfHT that are glucose transport deficient and complemented with the Plasmodium falciparum hexose transporter. Activity is measured by DNA content using SYBR green in vitro
[3] = biological target: Glucose transporter (Leishmania mexicana) (UniProt O61059); assay: ST_JUDE_LEISH: Cytotoxicity at 2uM final concentration against transgenic Leishmania Mexicana promastigotes LmGT2 that are glucose transport deficient and complemented with the L. Mexicana glucose transporter 2. Activity is measured by DNA content using SYBR green in vitro

Row | Structure (SMILES) | inhibition [1] | inhibition [2] | inhibition [3]
1 | Cc1ccc(Nc2nc(C)cc(NC3CCCC3)n2)cc1 | 29.3% | 19.7% | 10.8%
2 | CCc1cc2c(cc1CC)CC(NC[C@@H](O)c1ccc(O)c3[nH]c(=O)ccc13)C2 | 1.34% | 1.76% | 2.1%
3 | COc1ccc(C(=O)N2CCC3(CC2)C(=O)N(CC(=O)NCC2CCCCC2)CN3c2ccccc2)c(OC)c1 | 5.13% | 7.03% | 3.99%
4 | Cc1cc2[nH]c(-c3ccc(C(=O)NCCCN4CCN(c5cccc(Cl)c5)CC4)cc3F)nc2cc1Cl | -0.3% | 0.43% | -0.02%
5 | Cc1ccc(NC(=O)NC2CCN(CCCCCNC(=O)/C=C/c3ccc(Cl)c(Cl)c3)CC2)cc1 | 0.42% | 1.16% | -5.98%
6 | CC1(C)S(=O)(=O)CC(O)CS1(=O)=O | 3.87% | 3.02% | 2.49%
7 | Cc1c(C)c2c(c(C)c1O)CC[C@](C)(C(=O)N1CCC(CCN3CCC(c4c[nH]c5ccccc45)CC3)CC1)O2 | 0.17% | -1.76% | -0.6%
8 | CS(=O)(=O)CCNCc1cccc(-c2ccc3c(Nc4ccc(Oc5ccccc5)cc4)ccnc3c2)c1 | 0.35% | -0.06% | 1.33%
9 | O=C(Nc1ccc(OC2CCN(Cc3ccc(F)cc3)C2)c(Cl)c1)c1cccs1 (centres undefined) | 2.66% | 2.25% | 0.55%
10 | COc1ccc(-c2nc3cccnc3n2CC(=O)Nc2c(C)cc(C)cc2C)c(OC)c1 | -0.28% | -1.73% | 1.82%
11 | Cn1nccc1C(=O)NCCNCc1cccc(-c2ccc(-c3nc4cc(C(F)(F)F)ccc4[nH]3)s2)c1 | 16.3% | 15.5% | 14.6%
12 | CC(C)C(=O)ONC1=NC(C)(C)N(OCCCOc2cc(Cl)c(Cl)cc2Cl)C(NOC(=O)C(C)C)=N1 | -0.37% | 1.64% | -0.44%
13 | N=C1NC(=O)C(=Cc2cn(-c3ccccc3)nc2-c2cccc(S(=O)(=O)N3CCCC3)c2)S1 | 8.5% | 6.98% | 7.82%
14 | O=c1cc(NCCCNC2CCCc3c2cc(Cl)c(Cl)c3Cl)[nH]c2ccccc12 (centres undefined) | -3.43% | 1.1% | 0.08%
15 | O=C(Nc1cccc(CN2CCN(Cc3ccc(O)cc3)CC2)c1)c1cccc(C(F)(F)F)c1 | 6.03% | 6.51% | 4.56%
16 | N#Cc1ccc2c(c1)CCN(CCC1CCC(NC(=O)Nc3ccncc3)CC1)C2 (centres undefined) | 5.14% | 3.65% | 5.01%
17 | CCCCCCCN(CCCCCCC)CCCC(=O)Nc1ccnc2ccc(OC)cc12 | 1.2% | 1.31% | -1.2%

Row | Structure (SMILES) | inhibition [1] | inhibition [2] | inhibition [3]
18 | CCc1cn2c3c(cc(C(=O)N[C@@H](Cc4ccccc4)[C@H](O)CNC4CCOCC4)cc13)N(C)S(=O)(=O)C2 | 0.25% | 1.65% | -0.23%
19 | Fc1ccc(NC(S)=NN=Cc2ccccn2)cc1 | 4.22% | 2.09% | -1.91%
20 | COc1ccc(-c2cccc(NC(=O)c3cccs3)c2)cc1CN1CCCN(C)CC1 | 0.38% | 0.37% | -1.25%
21 | CC(C)(C)CCOC(=O)N1CCc2c(cc(O)c(O)c2Cl)C(c2ccc(O)cc2)C1 (centres undefined) | -1.94% | 0.65% | 14%
22 | CCCCCCNC(=N)c1ccc2[nH]c(-c3ccc(O)cc3)nc2c1 | 3.58% | 4.17% | 3.78%
23 | O=C(/C=C/c1ccc(C(F)(F)F)cc1)NCCCCCN1CCN(C(=O)Nc2ccc(Cl)c(Cl)c2)CC1 | 0.91% | 2.31% | -0.42%
24 | Cc1nc2c(-n3cc(Cn4ccnc4)c4ccccc43)ncnc2n1-c1ccc(Cl)cc1Cl | 0.32% | 0.41% | -1%
25 | Nc1nc(N)c2c(ccc3nn(Cc4cccnc4)cc32)n1 | 5.81% | 5.44% | 4.81%
26 | COc1ccc(NC(=O)c2cccc(Br)c2)cc1N1CCN(CCCCCCCN2CCN(c3cc(NC(=O)c4cccc(Br)c4)ccc3OC)CC2)CC1 | 3.47% | 2.27% | 0.78%
27 | N=C(N)Nc1ccc(NC(=O)Nc2ccc(NC(=N)N)cc2)cc1 | 0.9% | 0.77% | 0.04%
28 | COCCNCc1ccc(-c2cccc(CNC3CCN(Cc4ccccc4)CC3)c2)cc1 | 4% | 3.16% | 4.77%
29 | O=C(Nc1ccc(OC2CCN(Cc3ccccc3)C2)c(Cl)c1)c1ccco1 (centres undefined) | 5.7% | 6.46% | 4.97%
30 | COc1ccc2ncc(F)c(CCN3CC[C@@H](CNCc4ccc5c(c4C)OCCO5)C3)c2n1 | 27.8% | 35.3% | 52.1%
31 | Cc1cccc2nc(-c3cccc(-c4ccc(NC(=O)COC(C)C)cc4)c3)[nH]c12 | -3.18% | 0.45% | -2.12%
32 | COc1ccc2c(N/N=C/c3ccccc3[N+](=O)[O-])ccnc2c1 | 4.94% | -0.53% | 3.75%
33 | CN(C)Cc1c(O)ccc2oc(Cc3ccccc3)cc12 | -1.64% | -1.55% | -0.96%
